Screens from PubChem BioAssay.
nsP2pro inh = Primary qHTS for inhibitors of NSP2Pro chikungunya virus (CHIKV); Potency, µM (highest dose often 24.9 µM), for inactives: at the top dose activity change, negative = inhibition, most hits filed as inhibitors; hit rate 1.1% among 31,000; Polyprotein P1234 (Chikungunya virus (strain S27-African prototype)), Q8JUX6; FRET peptide cleavage, nsP2pro, fluorescence 1 h; also: nearly all actives have a fitted effect of over 60% in size
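FRET cleavage of 2.5 uM peptide 2 by 150 nM CHIKV protease domain at pH 8.0 (Tris, Tween 20). Compounds at 7 concentrations (up to 25 uM) preincubated 15 min. Fluorescence read after 1 h at room temperature.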
CHIKV nsP2 cell = Secondary cell base assay for inhibitors of NSP2Pro Chikungunya virus (CHIKV); hit rate 10% among 450; Potency, µM (titrated, usually from 51.1 µM), without a hit: at the top dose activity change, negative = inhibition, hits mostly inhibitors; cell-based CHIKV nsP2 protease reporter assay; shares compounds with nsP2pro inh; also: nearly all actives have a fitted effect of over 70% in size
Target sequence (Q8JUX6 220-798 limits assumed): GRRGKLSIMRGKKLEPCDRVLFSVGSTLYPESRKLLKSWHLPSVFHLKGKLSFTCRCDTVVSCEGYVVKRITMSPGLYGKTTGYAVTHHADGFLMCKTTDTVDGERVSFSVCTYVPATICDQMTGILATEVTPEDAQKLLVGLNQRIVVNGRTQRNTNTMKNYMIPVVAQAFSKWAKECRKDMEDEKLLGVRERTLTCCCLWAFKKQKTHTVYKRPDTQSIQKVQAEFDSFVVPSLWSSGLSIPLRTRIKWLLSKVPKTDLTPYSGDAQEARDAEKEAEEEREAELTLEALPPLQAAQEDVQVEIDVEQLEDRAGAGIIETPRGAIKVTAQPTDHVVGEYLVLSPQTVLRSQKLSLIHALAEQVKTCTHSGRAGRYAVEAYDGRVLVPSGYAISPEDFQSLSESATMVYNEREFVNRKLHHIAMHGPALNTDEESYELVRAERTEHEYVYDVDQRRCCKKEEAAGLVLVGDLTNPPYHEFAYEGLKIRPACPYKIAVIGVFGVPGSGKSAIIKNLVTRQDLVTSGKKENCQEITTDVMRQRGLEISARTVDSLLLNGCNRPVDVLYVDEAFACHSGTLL
CHIKV NSP2 FL = Selectivity profile for inhibitors of NSP2Pro chikungunya virus (CHIKV): Full length NSP2 enzyme counterscreen (CHIKV-NSP2); Full-length CHIKV NSP2 protease enzymatic counterscreen; hit rate 39% among 410; shares compounds with nsP2pro inh; Potency, µM (highest dose often 50.7 µM), without a hit: top-dose activity change, negative = inhibition, most hits filed as inhibitors; also: nearly all actives have a fitted effect of over 65% in size
Furin counterscr = Selectivity profile for inhibitors of NSP2Pro chikungunya virus (CHIKV): Human furin counterscreen | shares compounds with nsP2pro inh | Recombinant human furin enzymatic counterscreen, fluorogenic substrate | Potency, µM (top dose mostly 50.6 µM), for inactives: top-dose activity change, negative = inhibition, hits mostly inhibitors | hit rate 6% among 410 | AID 1964102, 2024
NS23 peptide cs = Selectivity profile for inhibitors of NSP2Pro chikungunya virus (CHIKV): Endogenous NS2/3 peptide Counterscreen; shares compounds with nsP2pro inh; Purified CHIKV nsP2 protease, endogenous NS2/3 peptide cleavage; Potency, µM (top dose mostly 51 µM), inactives show at the highest dose activity change, negative = inhibition, most hits filed as inhibitors; hit rate 34% among 410; AID 1964103, 2024; also: nearly all actives have a fitted effect of over 55% in size
Papain counter = Selectivity profile for inhibitors of NSP2Pro chikungunya virus (CHIKV): Papain Counterscreen | shares compounds with nsP2pro inh | AID 1964104, 2024 | hit rate 5% among 410 | Potency, µM (titrated, usually from 51 µM), for inactives: at the top dose activity change, negative = inhibition, actives largely listed as inhibitors | purified papain protease activity, enzymatic inhibition
nsP2pro conf qHTS = Confirmatory qHTS for inhibitors of NSP2Pro chikungunya virus (CHIKV). Potency, µM (doses to about 25.5 µM), for the others: top-dose activity change, negative = inhibition, usual class: inhibitors. hit rate 43% among 410. CHIKV nsP2 protease enzymatic activity, qHTS. shares compounds with nsP2pro inh; also: nearly all actives have a fitted effect of over 75% in size
HCV NS3 counter = Selectivity profile for inhibitors of NSP2Pro chikungunya virus (CHIKV): NS34A-HCV Counterscreen | shares compounds with nsP2pro inh | HCV NS3/4A protease biochemical counterscreen | Potency, µM (top dose mostly 50.9 µM), hits mostly inhibitors | hit rate 20% among 410; also: nearly all actives have a fitted effect of over 55% in size
An asterisk follows results filed as active; i = inactive; u = inconclusive; [ ] = dose if it differs, or a comment. The entries come from a sample that favours hits as a whole. Calls follow the shape of the full dose curve. % is scaled to controls: 0 for no effect and ±100 for the full control effect; potency is read from the fitted curve at half-maximal effect.

SMILES	nsP2pro inh	others
O=[N+]([O-])C(Br)(CO)CO	2.48µM*	CHIKV nsP2 cell=0.5%;CHIKV NSP2 FL=9.19µM*;Furin counterscr=2.4%;NS23 peptide cs=9.19µM*;Papain counter=-7.5%;nsP2pro conf qHTS=1.59µM*;HCV NS3 counter=u
CCn1c(-c2nc3cc(C(=O)N4CCC[C@@H](N)C4)cc(OC)c3n2C)cc2ccccc21	63.0%
O=C(COc1ccccc1)N[C@H]1CO[C@H]2[C@@H]1OC[C@@H]2Nc1nccc(-c2cccs2)n1	-12.4%
Oc1cccc(-c2c3nc(c(-c4cccc(O)c4)c4ccc([nH]4)c(-c4cccc(O)c4)c4nc(c(-c5cccc(O)c5)c5ccc2[nH]5)CC4)C=C3)c1	u	CHIKV nsP2 cell=1.5%;CHIKV NSP2 FL=18.3µM*;Furin counterscr=2.3%;NS23 peptide cs=18.3µM*;Papain counter=u;nsP2pro conf qHTS=14.2µM*;HCV NS3 counter=i
C=CCN1CCN(C(=O)[C@@H]2Cc3c[nH]c4cccc(c34)[C@H](CC(C)C)N2)CC1	-18.0%[39.2 µM]
CC(=O)NC1CC2(CCN(C(=O)CCCNC(=O)OC(C)(C)C)CC2)Oc2ccccc21 (stereo not given)	u	CHIKV nsP2 cell=-3.7%;CHIKV NSP2 FL=-72.3%;Furin counterscr=-4.5%;NS23 peptide cs=u;Papain counter=-4.3%;nsP2pro conf qHTS=u;HCV NS3 counter=u
CN1CCC(c2c[nH]c3ccc(NC(=O)c4ccc(F)cc4)cc23)CC1	15.5%
CC1CC2(O)OC(=O)C3=C2C(CCC3)[C@@]12C[C@@H](c1ccoc1)OC2=O (stereo not given in full)	u	CHIKV nsP2 cell=-5.8%[33.5 µM];CHIKV NSP2 FL=u;Furin counterscr=-8.8%[33.5 µM];NS23 peptide cs=u;Papain counter=-10.1%[33.5 µM];nsP2pro conf qHTS=-38.2%[16.7 µM];HCV NS3 counter=1.8µM*
Cc1cccc(-c2nc3c4ccccc4n(CC(=O)Nc4cc(F)ccc4F)c(=O)n3n2)c1	-13.9%
C=C1C[C@]23C[C@H]1[C@@H](O)C[C@H]2[C@@]12C=C[C@H](O)[C@@](C)(C(=O)O1)[C@H]2[C@@H]3C(=O)O	-20.6%
CNc1nc2c(s1)C(c1cccc(F)c1)CC(=O)N2 (stereo not given)	3.16µM*	CHIKV nsP2 cell=44.2%;CHIKV NSP2 FL=u;Furin counterscr=8.4%;NS23 peptide cs=10.3µM*;Papain counter=55.3%;nsP2pro conf qHTS=5.65µM*;HCV NS3 counter=i
COC(=S)NCCn1c([N+](=O)[O-])cnc1C	2.6%
CNC(=O)c1ccccc1Nc1nc(Nc2ccc3c(c2OC)CCC[C@H](N2CCN(CCO)CC2)C3)ncc1Cl	83.8%
COc1ccc(-c2csc(NC(=O)[C@H]3CCCCN3S(=O)(=O)c3ccc(C)cc3)n2)cc1	2.2%
CC=CC1C(C(=O)OCc2c(F)c(F)c(COC)c(F)c2F)C1(C)C (stereo not given)	14.8%
CC(=O)OC1CC2C(C)(C)C(=O)C=CC2(C)C2CC(=O)C3=C(CCC3C3=CC(O)OC3=O)C12C (stereo not given)	-15.5%[10 µM]
COC[C@@H]1OC(=O)/C(=C\N(C)CCCN(C)C)C2=C(O)C(=O)C3=C([C@@H](OC(C)=O)C[C@@]4(C)[C@@H]3CC[C@@H]4O)[C@@]21C	-10.7%
CN(C)C(=S)SC(=S)N(C)C	8.81µM*	CHIKV nsP2 cell=-1.0%;CHIKV NSP2 FL=29.1µM*;Furin counterscr=4.0%;NS23 peptide cs=-25.7%;Papain counter=-17.1%;nsP2pro conf qHTS=7.11µM*;HCV NS3 counter=u
Cc1ccc(-c2cc(C(=O)Nc3ccc(-n4cccn4)cc3)c3ccccc3n2)cc1C	i
COC(=O)c1ccc(O)c2ncc(NC3CCNCC3)cc12	i
CCc1ccc(-n2c(CCC(=O)O)ccc2-c2cccs2)cc1	-18.1%
CSc1nc(=O)c2c(n1C)NC(=O)CC2c1cc(F)cc(F)c1 (stereo not given)	0.5%
